From PMC7862700, “An all-to-all approach to the identification of sequence-specific readers for epigenetic DNA modifications on cytosine”

Tests used:
Assay in all cases: DAPPL (digital affinity profiling via proximity ligation, sequencing); 10 mM Tris-HCl pH 7.5, 50 mM NaCl, 1 mM DTT, 4% glycerol, room temperature, 30 min; GST-TFs on glutathione beads, 16-mer random dsDNA library, 0.1% formaldehyde crosslink after washing; high values mean tight binding
Settings in all cases: protein: recombinant; tags: N-terminal GST; dsDNA, one strand shown
FLI1 = target: T1, FLI1 (Homo sapiens, UniProt Q01543 1-452)
T1 sequence: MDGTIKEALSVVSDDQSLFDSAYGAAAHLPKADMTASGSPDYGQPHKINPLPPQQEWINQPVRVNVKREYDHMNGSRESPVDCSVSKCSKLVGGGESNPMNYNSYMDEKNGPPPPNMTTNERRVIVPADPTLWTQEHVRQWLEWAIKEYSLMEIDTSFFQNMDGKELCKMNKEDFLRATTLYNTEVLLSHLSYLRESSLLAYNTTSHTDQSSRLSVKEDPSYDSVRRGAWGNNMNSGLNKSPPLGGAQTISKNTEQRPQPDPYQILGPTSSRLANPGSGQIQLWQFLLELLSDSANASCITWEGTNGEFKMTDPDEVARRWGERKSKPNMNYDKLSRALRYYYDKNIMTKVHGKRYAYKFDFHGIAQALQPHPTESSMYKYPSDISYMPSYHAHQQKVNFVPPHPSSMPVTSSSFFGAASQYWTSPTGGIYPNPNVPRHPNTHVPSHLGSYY
Outline: (§1)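 Beads coated with glutathione captured GST-fused human transcription factors that had been expressed in yeast, and the factors were then given DNA barcodes and pooled with a tag-only sample. The pools were incubated with 200 nmole of a random double-stranded 16-mer DNA library in Tris/NaCl/DTT/glycerol buffer for 30 min at room temperature, washed, crosslinked with 0.1% formaldehyde and proximity-ligated with BsaI/T4 ligase at 37 °C for 1 h. PCR amplification and Illumina NextSeq500 sequencing came last. Binding signal is each hexamer's read frequency for a factor divided by its frequency for the tag-only sample.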

ELK1 = target: T2, ELK1 (Homo sapiens, UniProt P19419 1-428)
T2 sequence: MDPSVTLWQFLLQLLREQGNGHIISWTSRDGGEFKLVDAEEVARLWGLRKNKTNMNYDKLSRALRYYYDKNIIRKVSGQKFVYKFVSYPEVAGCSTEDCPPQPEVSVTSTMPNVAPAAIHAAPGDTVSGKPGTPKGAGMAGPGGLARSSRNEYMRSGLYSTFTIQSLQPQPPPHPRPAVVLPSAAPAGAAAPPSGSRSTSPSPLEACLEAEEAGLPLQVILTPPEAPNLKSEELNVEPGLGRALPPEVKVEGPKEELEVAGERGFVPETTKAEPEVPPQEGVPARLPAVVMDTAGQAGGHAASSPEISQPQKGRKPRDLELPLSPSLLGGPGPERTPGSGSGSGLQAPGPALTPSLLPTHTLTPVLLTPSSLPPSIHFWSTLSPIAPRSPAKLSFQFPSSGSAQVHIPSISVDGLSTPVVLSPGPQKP
Outline: as §1

GABPA = target: T3, GABPA (Homo sapiens, UniProt Q06546 1-454)
T3 sequence: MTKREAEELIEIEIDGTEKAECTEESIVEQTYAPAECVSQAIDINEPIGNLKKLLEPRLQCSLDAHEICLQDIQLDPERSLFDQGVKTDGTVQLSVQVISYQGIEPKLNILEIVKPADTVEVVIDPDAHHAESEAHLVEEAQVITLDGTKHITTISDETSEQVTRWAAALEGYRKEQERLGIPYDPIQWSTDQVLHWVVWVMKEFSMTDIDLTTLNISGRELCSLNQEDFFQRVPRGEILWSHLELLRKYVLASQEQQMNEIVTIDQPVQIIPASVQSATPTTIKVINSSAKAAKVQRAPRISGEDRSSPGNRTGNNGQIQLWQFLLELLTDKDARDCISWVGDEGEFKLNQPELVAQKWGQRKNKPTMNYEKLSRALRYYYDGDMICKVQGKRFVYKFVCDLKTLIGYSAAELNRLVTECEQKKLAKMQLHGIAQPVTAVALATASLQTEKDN
Outline: as §1

ERG = target: T4, ERG (Homo sapiens, UniProt P11308 1-479)
T4 sequence: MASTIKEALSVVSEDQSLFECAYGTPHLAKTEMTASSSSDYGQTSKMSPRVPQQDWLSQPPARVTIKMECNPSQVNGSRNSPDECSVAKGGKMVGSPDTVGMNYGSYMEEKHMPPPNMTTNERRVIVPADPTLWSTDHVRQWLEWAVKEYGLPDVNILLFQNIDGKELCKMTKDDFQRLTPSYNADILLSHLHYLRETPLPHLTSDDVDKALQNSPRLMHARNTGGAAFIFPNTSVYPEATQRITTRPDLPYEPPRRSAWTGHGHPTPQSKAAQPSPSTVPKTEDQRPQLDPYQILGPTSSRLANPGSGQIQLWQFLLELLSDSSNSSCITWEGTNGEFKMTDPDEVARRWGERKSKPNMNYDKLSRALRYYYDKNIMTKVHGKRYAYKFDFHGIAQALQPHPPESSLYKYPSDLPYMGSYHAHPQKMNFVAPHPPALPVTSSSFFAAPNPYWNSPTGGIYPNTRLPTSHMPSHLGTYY
Outline: as §1

ELF1 = ELF1 (Homo sapiens, UniProt P32519 1-619)
Sequence of ELF1 (P32519 whole entry): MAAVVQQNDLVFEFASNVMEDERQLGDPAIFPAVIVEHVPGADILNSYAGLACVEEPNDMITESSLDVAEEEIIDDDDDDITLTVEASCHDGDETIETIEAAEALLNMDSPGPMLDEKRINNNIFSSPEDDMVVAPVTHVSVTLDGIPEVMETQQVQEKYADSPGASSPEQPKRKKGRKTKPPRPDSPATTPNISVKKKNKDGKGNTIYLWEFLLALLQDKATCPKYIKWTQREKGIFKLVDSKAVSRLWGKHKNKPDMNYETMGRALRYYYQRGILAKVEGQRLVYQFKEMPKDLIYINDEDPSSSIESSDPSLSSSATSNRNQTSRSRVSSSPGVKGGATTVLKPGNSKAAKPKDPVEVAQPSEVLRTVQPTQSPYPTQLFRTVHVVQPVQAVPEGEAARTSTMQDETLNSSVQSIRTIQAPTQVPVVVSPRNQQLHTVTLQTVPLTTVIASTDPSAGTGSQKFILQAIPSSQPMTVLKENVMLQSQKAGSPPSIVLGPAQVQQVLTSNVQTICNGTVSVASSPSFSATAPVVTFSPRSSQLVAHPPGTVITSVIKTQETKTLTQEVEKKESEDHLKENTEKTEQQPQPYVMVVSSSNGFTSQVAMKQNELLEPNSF
Outline: as §1

EHF = target: T5, EHF (Homo sapiens, UniProt Q9NZC4 1-300)
T5 sequence: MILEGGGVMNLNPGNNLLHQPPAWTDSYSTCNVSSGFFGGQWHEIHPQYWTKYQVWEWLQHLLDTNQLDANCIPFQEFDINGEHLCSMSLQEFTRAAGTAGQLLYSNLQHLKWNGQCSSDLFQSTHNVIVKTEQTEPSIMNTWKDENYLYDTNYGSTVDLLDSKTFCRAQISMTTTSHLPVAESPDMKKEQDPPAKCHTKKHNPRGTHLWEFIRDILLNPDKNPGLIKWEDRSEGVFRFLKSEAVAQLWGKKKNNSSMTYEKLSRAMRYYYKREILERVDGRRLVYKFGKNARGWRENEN
Outline: as §1

SPI1 = SPI1 (Homo sapiens, UniProt P17947 1-270)
Outline: as §1

SPIB = SPIB (Homo sapiens, UniProt Q01892 1-262)
Sequence of SPIB (Q01892 whole entry): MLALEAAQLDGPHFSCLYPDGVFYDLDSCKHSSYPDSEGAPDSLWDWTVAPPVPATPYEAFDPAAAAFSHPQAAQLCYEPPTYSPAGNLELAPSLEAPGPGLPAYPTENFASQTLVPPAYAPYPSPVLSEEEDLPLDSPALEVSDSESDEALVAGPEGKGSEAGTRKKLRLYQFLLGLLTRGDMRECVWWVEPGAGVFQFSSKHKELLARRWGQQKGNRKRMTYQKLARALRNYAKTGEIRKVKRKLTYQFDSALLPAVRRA
Outline: as §1

ELK3 = target: T6, ELK3 (Homo sapiens, UniProt P41970 1-407)
T6 sequence: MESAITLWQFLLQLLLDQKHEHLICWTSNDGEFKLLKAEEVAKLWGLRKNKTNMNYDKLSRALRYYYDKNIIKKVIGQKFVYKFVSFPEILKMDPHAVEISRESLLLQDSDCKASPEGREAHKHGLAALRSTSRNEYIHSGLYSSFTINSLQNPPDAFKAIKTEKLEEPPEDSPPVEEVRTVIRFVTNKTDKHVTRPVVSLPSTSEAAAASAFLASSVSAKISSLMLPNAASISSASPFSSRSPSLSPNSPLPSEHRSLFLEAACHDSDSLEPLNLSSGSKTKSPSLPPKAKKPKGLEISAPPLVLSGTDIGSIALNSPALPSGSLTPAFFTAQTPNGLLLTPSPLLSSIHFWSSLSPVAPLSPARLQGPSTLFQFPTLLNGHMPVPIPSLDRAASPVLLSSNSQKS
Outline: as §1

For TGTTAA, the binding signal (FLI1) was 1.11 fold enrichment (6-mer frequency, TF over GST control), the binding signal (ELK1) was 1.15 fold enrichment (6-mer frequency, TF over GST control) and the binding signal (GABPA) was 1.17 fold enrichment (6-mer frequency, TF over GST control). For the same sequence, the binding signal (ERG) was 1.11 fold enrichment (6-mer frequency, TF over GST control), the binding signal (ELF1) was 1.09 fold enrichment (6-mer frequency, TF over GST control) and the binding signal (EHF) was 1.03 fold enrichment (6-mer frequency, TF over GST control). For the same sequence, the binding signal (SPI1) was 1.07 fold enrichment (6-mer frequency, TF over GST control), the binding signal (SPIB) was 1.13 fold enrichment (6-mer frequency, TF over GST control) and the binding signal (ELK3) was 1.15 fold enrichment (6-mer frequency, TF over GST control).
